Assay results: PubChem BioAssay (NCI)
This is part of a sample that, as a whole, favours compounds with a hit. Of some 79,000 tested, about 15% had one in any assay. Calls of active or inactive are those of the source. Rule as the data show it: active = growth inhibition above about 70%; inactive = the rest. Where a SMILES comes first, the peptide text is derived from it. The star is where a group is joined. Cbz = O=C(OCc1ccccc1)*

Test: NCI Yeast Anticancer Drug Screen. Data for the sgs1 mgt1 strain (AID 161);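 also: 0% = growth of cultures given vehicle only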
Conditions: S. cerevisiae sgs1 mgt1 strain, at 50.0 µM, active compounds read high
Procedure, shortened: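 Mutant yeast exposed to compound; growth scored against vehicle-only wells.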
In the case of O=C1c2ccccc2Cc2ccccc21, the growth inhibition is reported as -1.7% (inactive). In the case of O=[N+]([O-])C(C(Cl)=C(Cl)Cl)=C(N1CCCCC1)N1CCCCC1, the growth inhibition is reported as -13.1% (inactive). For CC1(C)C=Cc2c(cc(O)c3c(=O)c4cc(Cl)ccc4[nH]c23)O1, the growth inhibition was -14.8% (inactive). For CC(O)(C(=O)O)C(NC(=O)c1ccccc1)C(=O)O (stereo not given), the growth inhibition was -2.5% (inactive). With CC(C)COC(=O)c1cc(O)[nH]c(=O)c1 the growth inhibition was 1.75% (inactive). For CCOC(=O)CCC(NC(=O)C(CCC(=O)O)NC(=O)OCc1ccccc1)C(=O)OCC (stereo not drawn) (Cbz-Glu-Glu(OEt)-OEt; configuration not given here), the growth inhibition was -1.85% (inactive). In the case of NC(C(=O)O)C1C=CCCC1 (stereo not given), the growth inhibition is reported as -30.8% (inactive). In the case of CC1(C)OC(=O)ON(Cc2ccccc2)C1=O, the growth inhibition is reported as 2.2% (inactive). With CCOC(=O)C1=C(C(=O)c2ccc(OC)cc2)C(c2ccc(OC)c(OC)c2)C(C(=O)c2ccc(OC)cc2)=C(C(=O)OCC)N1 the growth inhibition was -32.2% (inactive). For CN1CCc2sccc2C(c2ccccc2)O1 (stereo not given), the growth inhibition was -3.8% (inactive). In the case of COc1ccc(N2C(=O)/C(=C\c3ccc(N(CCC#N)CCC#N)cc3)N=C2COc2ccccc2)cc1, the growth inhibition is reported as 4.45% (inactive). For CCCC(C)C1(CC)NC(C)(C)CC(C)O1 (stereo not given), the growth inhibition was -5.75% (inactive). For CC(C)COP(C)(=O)C(N)(C(F)(F)F)C(F)(F)F (stereo not given), the growth inhibition was 35.6% (inactive). With N#CC1C(=O)NC(=O)C(C#N)C12CCCC2 (stereo not given) the growth inhibition was 5.25% (inactive). For O=c1oc2ccccc2c(O)c1[N+](=O)[O-], the growth inhibition was -6.4% (inactive). With O=C1O[C@@H]2C3COC(O)[C@](O)(O3)[C@@H]2/C1=C\c1ccc(O)cc1 (stereo not given in full) the growth inhibition was 8.4% (inactive). For CC(=O)/C(C)=C\C1C(C)=CCCC1(C)C (stereo not given), the growth inhibition was -27.8% (inactive). For CCN(CC)c1ccc2c(c1)C(O)c1ccccc1-2 (stereo not given), the growth inhibition was -5.7% (inactive). In the case of CCN(CC)CCN(C)C(O)(C(=O)c1ccccc1)C1CCCC1 (stereo not given), the growth inhibition is reported as 2.3% (inactive). In the case of C/C(Cc1ccccc1)=N\NS(=O)(=O)c1ccc(C)cc1, the growth inhibition is reported as 35.9% (inactive). In the case of O=C1C(=S)Nc2cccc(F)c21, the growth inhibition is reported as 33.2% (inactive). For CCOC(=O)NC(=Cc1ccccn1)c1ccc(Cl)cc1 (mixture of isomers), the growth inhibition was -8.35% (inactive). In the case of O=C(Nc1cccc2ccccc12)OC1CCCC1, the growth inhibition is reported as -14.4% (inactive). For CCCCCCC(C)C(C#N)C(=O)OCC (stereo not given), the growth inhibition was -26.1% (inactive). With CCCCNc1ccc([N+](=O)[O-])cc1[N+](=O)[O-] the growth inhibition was 18.4% (inactive). In the case of CCCCOC(=O)C1(C(=O)OCCCC)CC1, the growth inhibition is reported as 1.3% (inactive). In the case of C1CSCCSCCSCCS1, the growth inhibition is reported as -0.85% (inactive). With CCN(CC)C(=N)N the growth inhibition was -27.2% (inactive). With CC=C/C=C/[C@@H]1O[C@](O)([C@H](CC)C(=O)NC/C=C/C=C(\C)[C@@H](OC)[C@@H](C)[C@@H]2O[C@H](/C=C/C=C/C=C(\C)C(=O)c3c(O)cc[nH]c3=O)[C@H](O)[C@@H]2O)[C@H](O)[C@H](O)C1(C)C the growth inhibition was 38.9% (inactive). With CCOC(=O)C(/C(=N\NC(=O)OC)C(=O)Nc1cc(OC)ccc1OC)c1cnc2ccccc2n1 (stereo not given) the growth inhibition was -45.4% (inactive). For [Cl][Pt+2][Cl].[NH-]C(CO)C([NH-])CO (stereo not given), the growth inhibition was -10.3% (inactive). In the case of Cn1nc(-c2ccccc2)c(C(=O)/C=C/c2ccc(F)cc2)c(N2CCCCC2)c1=O, the growth inhibition is reported as -0.95% (inactive). In the case of NC(=O)c1ccc2c(ccc3ccccc32)c1, the growth inhibition is reported as 5.05% (inactive). For CC12CCC(=O)C=C1CCC1C2C(=O)CC2(C)C1CCC2(O)C(=O)Cn1c(=O)[nH]cc(F)c1=O (stereo not given), the growth inhibition was 3.55% (inactive). In the case of COC12OCCN(C)C1=CC(=O)C1N=NCC12 (stereo not given), the growth inhibition is reported as 11.2% (inactive). In the case of O=C(N/N=C/c1ccccc1)c1c(F)c(F)c(F)c(F)c1F, the growth inhibition is reported as -32.9% (inactive). In the case of O=C/C=C/N=c1ccn(O)cc1, the growth inhibition is reported as 3.05% (inactive). For COC(=O)CCCC(NC(=O)c1ccc([N+](=O)[O-])cc1)C(=O)OC (stereo not given), the growth inhibition was 13.9% (inactive). For O=[N+]([O-])c1ccc(N/N=C2\C=CCCC2)c([N+](=O)[O-])c1, the growth inhibition was -13% (inactive). For CCCCCCCNC1=C(O)c2ccccc2C(=O)C1=O, the growth inhibition was 2.2% (inactive).
